The structures appear in SMILES notation. Structures can show the parent of a compound that is named as a salt.

The results in this text go back to the supplement of paper PMC10981050.

The assay concerns MARIMO. As to the kind of experiment: cell viability relative to vehicle control; higher = less cytotoxic. Particulars: 10 µM; SRSF2 genotype: SRSF2 P95H/wt. The procedure, abridged:
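After removal of identity-inconsistent compounds, the Selleck bioactive, kinase and epigenetic probe libraries were screened on CRISPR-edited mutant clones and isogenic wild-type clones of four leukaemia lines. Plates were 384-well, each well holding 2000 cells in 50 µL medium and receiving a single 10 µM acoustically dispensed dose. CellTiter-Glo luminescence was read 48 h later, after the supernatant was taken off. Genedata Screener was used to express viability as percent of the on-plate vehicle control.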
Consider `CC(C)Cc1ccc(C(C)C(=O)O)cc1` (stereo unspecified) [Ibuprofen (Advil)], for which the cell viability came out at 95.1%.
In the case of `COCCOc1cnc2ccn([C@H](C)c3nnc4c(F)cc(-c5cnn(C)c5)cn34)c(=O)c2c1` it was 86.8%; in that of `CC(=O)O[C@H]1C(=O)[C@@]2(C)[C@H]([C@H](OC(=O)c3ccccc3)[C@]3(O)C[C@H](OC(=O)[C@H](O)[C@@H](NC(=O)c4ccccc4)c4ccccc4)C(C)=C1C3(C)C)[C@]1(OC(C)=O)CO[C@@H]1C[C@@H]2O` [Paclitaxel (Taxol)], 7.78%; in that of `O=C[C@H](O)[C@H]1OC(=O)[C@@H](O)[C@H]1O` [D-Glucurone], 84.2%.
In the case of `CC(Oc1cc(-c2cnn(C3CCNCC3)c2)cnc1N)c1c(Cl)ccc(F)c1Cl` [(S)-crizotinib] it was 84.4%; in that of `CCS(=O)(=O)N1CCC([C@@H](C)n2c(C)c(C(=O)NCc3c(OC)cc(C)[nH]c3=O)c3ccccc32)CC1`, 99.8%.
As to `C#Cc1cccc(Nc2ncnc3cc4c(cc23)OCCOCCOCCO4)c1` [Icotinib], the cell viability was found to be 92.4%.
Then `COc1cc(Nc2c(C#N)cnc3cc(OCCCN4CCN(C)CC4)c(OC)cc23)c(Cl)cc1Cl` [Bosutinib (SKI-606)], with 38.5%; and `COC(=O)N[C@H](C(=O)N1CC2(CC2)C[C@H]1c1nc(-c2ccc3c(c2)C(F)(F)c2cc(-c4ccc5[nH]c([C@@H]6[C@H]7CC[C@H](C7)N6C(=O)[C@@H](NC(=O)OC)C(C)C)nc5c4)ccc2-3)c[nH]1)C(C)C` [Ledipasvir (GS5885)], with 86.4%.
In the case of `Clc1ccc(CSC(Cn2ccnc2)c2ccc(Cl)cc2Cl)cc1` (stereo unspecified) [Sulconazole Nitrate] it was 46.5%.
Then `COc1ccc2c(c1)c(CC(=O)OCC(=O)O)c(C)n2C(=O)c1ccc(Cl)cc1` [Acemetacin (Emflex)], with 97.8%; and `CC(C)(O)C1CCC(C)(C2C(O)CC3(C)C4CC(O)C5C(C)(C)C(O)CCC56CC46CCC23C)O1` (stereo unspecified) [Cyclogalegenol], with 93.5%; and `Cc1cc(Cn2cnc3c2CC(C(=O)O)N(C(=O)C(c2ccccc2)c2ccccc2)C3)ccc1N(C)C` (stereo unspecified), with 102%.
For the compound `CC[C@H](NC(=O)[C@H](C)NC)C(=O)N1C[C@@H](O)C[C@H]1Cc1c(-c2[nH]c3cc(F)ccc3c2C[C@@H]2C[C@H](O)CN2C(=O)[C@H](CC)NC(=O)[C@H](C)NC)[nH]c2cc(F)ccc12`, the cell viability was 78.6%.
In the case of `NCCCCCC(=O)O` it was 101%; in that of `Cc1ccc(NC(=S)NNc2c([N+](=O)[O-])cc(C(F)(F)F)cc2[N+](=O)[O-])cc1Cl`, 87.3%.
Then `CCCCCCCCCC(C)=O` [Methylnonylketone], with 96.2%.
Then `CC(C)n1nccc1-c1ncccc1COc1cccc(O)c1C=O` [Voxelotor(GBT440, GTx011)], with 104%; and `O=c1cc(CN2CCOCC2)occ1OCCCCCSc1ccnc2cc(C(F)(F)F)ccc12`, with 49.4%.
As for `CCCOC(=O)c1cc(O)c(O)c(O)c1` [Propyl gallate], the cell viability was determined as 81.8%.
On to `Cn1c2ccccc2c2c3c(c4c5ccccc5n(CCC#N)c4c21)CNC3=O`, for which the cell viability came out at 85.5%.
Then `CC(C)c1ccccc1Cc1cc(C(=O)Nc2ccc(S(=O)(=O)c3ccccc3C(C)(C)C)cc2)c(O)c(O)c1O`, with 17.6%; and `COc1ccc2cc1Oc1ccc(cc1)C[C@H]1c3cc(c(OC)cc3CCN1C)Oc1c(O)c(OC)cc3c1[C@H](C2)N(C)CC3` [Fangchinoline], with 12.1%; and `CC(C)C(=O)Oc1ccc(CO)cc1[C@H](CCN(C(C)C)C(C)C)c1ccccc1` [Fesoterodine Fumarate], with 91.7%.
In the case of `COc1ccc2c(c1)c(CC(=O)O)c(C)n2C(=O)c1ccc(Cl)cc1` [Indometacin Sodium], the cell viability is 96.7%.
In the case of `Nc1cccc(S(=O)(=O)N2CCCN(S(=O)(=O)c3ccc4c(c3)OCCO4)CC2)c1` it was 96.3%; in that of `Cc1cc(-c2ncc(CC(=O)Nc3ccc(-c4cnccn4)cn3)cc2C)ccn1`, 81.6%; in that of `CC(C)(O)C1CCC(C)(C2C(O)CC3(C)C4CC(OC5OC(CO)C(O)C(O)C5O)C5C(C)(C)C(OC6OCC(O)C(O)C6O)CCC56CC46CCC23C)O1` (stereo unspecified) [Astragaloside A], 109%.
Then `O=c1[nH]cnc2c1ncn2[C@H]1C[C@H](O)[C@@H](CO)O1` [2'-Deoxyinosine], with 104%; and `CCN(CC)C(=O)C1(c2ccccc2)CC1CN` (stereo unspecified) [Milnacipran HCl], with 99.6%.
Regarding `Clc1ccc(COC(Cn2ccnc2)c2ccc(Cl)cc2Cl)cc1` (stereo unspecified) [Econazole nitrate (Spectazole)], the cell viability stood at 64.3%.

As usually defined, the cell viability is a read-out of living cells in per cent, often relative to untreated cells.
